Assay [1] can be described thus: Her2 expression decrease, cell viability multiplex – SKBR3 breast tumor cells, AlphaScreen, ATP viability, primary screen (AID 461;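 active = Her2 level under about 52% in both replicate screens, with viability over 70% of control, limit read from the data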;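 as to Her2 level: lower value means less Her2 protein in the cells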;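 as to viability: percent of carrier control wells set as 100% viability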). To be noted: SKBR3 Her2 protein level, 18-24 h, measured here: SKBR3 viability, ATP luminescence, at 10 µM. On the technique in general: In Alpha technology, singlet oxygen from a donor bead excites a nearby acceptor bead.
Assay [2] addresses Receptor tyrosine-protein kinase erbB-2 (Homo sapiens) (UniProt P04626). Described as above. Conditions: 18-24 h, at 10 µM, stronger effect = lower value.
Assay [3] in a line: reduced viability of SK-BR-3 breast cancer cells – cell-based, 24 h, human, pilot screen (AID 572;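 active = viability at or below 10% of carrier control in both of two separate runs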;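 also: compound exposure lasted between 18 and 24 h rather than exactly 24 h; 100% = carrier-treated control wells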). To be noted: SK-BR-3 viability, CellTiter-Glo luminescence, at 10 µM, stronger effect = lower value. (ATP-based viability assays read luminescence as a measure of living cells.)
The nature of assay [4]: HUVEC growth inhibition – cell-based, human, primary screen (AID 575;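 active = viability at or below 30% in both replicate assays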;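 also: 100% = median of untreated cell wells with 0.1% DMSO on each plate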). Conditions: HUVEC proliferation, CellTiter-Glo luminescence, 72 h; at 10 µM; stronger effect = lower value.
A short description of assay [5]: MRP1 drug-resistance reversers in H69AR cells – cell-based, doxorubicin co-treatment, pilot screen (AID 601;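 active = viability loss from added drug above about 55%, and viability with drug at most 40%, in both replicates, limit read from the data, passing the limit was not always enough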). To be noted: CellTiter-Glo, 72 h, at 10 µM; for differential viability (reversal): stronger effect = higher value.
Assay [6] is described as follows: yeast transport mutant growth inhibition pilot in 384-well plates, post-Golgi transport modulator project (AID 636; in the data active = inhibition above about 31%). To be noted: absorbance 615 nm, about 18 h, stronger effect = higher value.
Assay [7] is described as follows: growth suppression of yeast trafficking mutant, preliminary HTS, modulators of trafficking downstream of Golgi apparatus project, 1536-format plate, OD 615 nm (AID 637; in the data active = inhibition above about 30%). To be noted: yeast transport mutant growth, absorbance 615 nm, 18 h; stronger effect = higher value.
A short description of assay [8]: S. cerevisiae growth inhibition in permissive medium (OD615), pilot counter-assay for S. cerevisiae lifespan shortening project, permissive growth control (AID 705;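 active = growth inhibition above 25% in both replicates, a cutoff set 3 SD above the mean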). Conditions: OD615, 24 h, at 10 µM, stronger effect = higher value.
Assay [9] is described as follows: S. cerevisiae growth inhibition in restrictive medium, OD615, pilot screen, restrictive growth control, yeast lifespan reduction project (AID 706;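 active = growth inhibition above a set limit, 3 SD over mean compound inhibition, in both replicates, cut at about 43% in these data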;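 also: modified DeaD lifespan yeast strain shifted to restrictive glucose medium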). To be noted: OD615, 48 h, at 10 µM, stronger effect = higher value.
Assay [10] is described as follows: doxorubicin toxicity protection in MRP-1 cells – H69AR cells, CellTiter-Glo, duplicate, MRP-1 activator project, pilot screen (AID 807;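 active = viability increase at or above a cutoff of the median across tested compounds plus 3 SD, cut at about 8.5% in these data, passing the limit was not always enough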;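 also: compound pretreatment 18-22 h then 72 h combined with doxorubicin; 0% = doxorubicin alone and 100% = vehicle without doxorubicin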). Conditions: H69AR viability with doxorubicin, CellTiter-Glo luminescence; at 10 µM; stronger effect = higher value.
Assay [11] can be described thus: viability of HCT116 without oncogenic beta-catenin – human colon tumor cells, pilot screen (AID 823).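 Also: 0% = wells killed by 20 µM Hyamine and 100% = untreated DMSO cell wells.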 To be noted: HCT116 beta-catenin knockout viability, CellTiter-Glo, 60 h; at 10 µM; stronger effect = lower value.
A short description of assay [12]: viability of PTEN-null HCT116 cells – cell-based, HCT116 clonal line, CellTiter-Glo, pilot screen (AID 824;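 active = viability at or below 27.92% in each of two runs, the all-compound median minus 4 SD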;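 also: 0% = 20 µM Hyamine control and 100% = vehicle cell control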). To be noted: HCT116 PTEN-deleted viability, 60 h, at 10 µM, stronger effect = lower value.
Assay [13] can be described thus: RAM pathway blockade in budding yeast – dse1pr::URA3 reporter, 5-FOA selection, pilot screen (AID 869;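 active = inhibition over a set limit, the all-compound mean plus 3 SD, in both replicate runs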;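 also: 0% = DMSO wells with no growth and 100% = 10 µM 1-NA-PP1 with full growth; RAM network block rescues cells from 5-FOA so hits raise OD615 growth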). To be noted: S. cerevisiae dse1pr::URA3 5-FOA growth, OD615, 2 d; at 10 µM; stronger effect = higher value; strain carries analog-sensitive mutant Cbk1 kinase.
Assay [14] is described as follows: RAM signaling pathway blockade in yeast – S. cerevisiae, Pdr1DBD-CYC8 efflux-inhibited sensitized strain, primary screen (AID 1298;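 active = RAM network inhibition above 8.4% in each of two replicates, 3 SD over the compound average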;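 also: 0% = DMSO untreated cells without growth and 100% = 10 µM 1-NA-PP1 full growth; higher means more yeast growth rescued from 5-FOA killing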). To be noted: S. cerevisiae cbk1-as DSE1-URA3 strain, 5-FOA growth OD615, 2 d; at 50 µM; stronger effect = higher value.
Assay [15] can be described thus: H69AR cell proliferation blockers – human, duplicate replicates, primary screen (AID 580;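 active = viability at or under a set limit in both replicates, limit being median viability minus 3 SD, cut at about 48% in these data, passing the limit was not always enough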;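 also: 100% = mean luminescence of untreated wells and 0% = no signal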). Conditions: H69AR lung tumor cells viability, ATP luminescence, 72 h; at 10 µM; stronger effect = lower value.
Setting [16] is: H69AR cells + 2 uM doxorubicin, measured here: viability with 2 uM doxorubicin, stronger effect = lower value.
The mark [17] stands for this setting: H69AR cells, compound alone cytotoxicity.

Results filed as inconclusive are left out. The source made the active and inactive calls.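 The calls were made as follows, unless noted: active = cell viability at or below a set limit in both duplicate runs, the limit being the all-compound median minus 4 SD (cut at about 23% in these data, passing the limit was not always enough); inconclusive = no clear call, values can overlap the other calls; inactive = the rest.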

Receptor tyrosine-protein kinase erbB-2 (Homo sapiens), sequence (P04626 whole entry, looked up): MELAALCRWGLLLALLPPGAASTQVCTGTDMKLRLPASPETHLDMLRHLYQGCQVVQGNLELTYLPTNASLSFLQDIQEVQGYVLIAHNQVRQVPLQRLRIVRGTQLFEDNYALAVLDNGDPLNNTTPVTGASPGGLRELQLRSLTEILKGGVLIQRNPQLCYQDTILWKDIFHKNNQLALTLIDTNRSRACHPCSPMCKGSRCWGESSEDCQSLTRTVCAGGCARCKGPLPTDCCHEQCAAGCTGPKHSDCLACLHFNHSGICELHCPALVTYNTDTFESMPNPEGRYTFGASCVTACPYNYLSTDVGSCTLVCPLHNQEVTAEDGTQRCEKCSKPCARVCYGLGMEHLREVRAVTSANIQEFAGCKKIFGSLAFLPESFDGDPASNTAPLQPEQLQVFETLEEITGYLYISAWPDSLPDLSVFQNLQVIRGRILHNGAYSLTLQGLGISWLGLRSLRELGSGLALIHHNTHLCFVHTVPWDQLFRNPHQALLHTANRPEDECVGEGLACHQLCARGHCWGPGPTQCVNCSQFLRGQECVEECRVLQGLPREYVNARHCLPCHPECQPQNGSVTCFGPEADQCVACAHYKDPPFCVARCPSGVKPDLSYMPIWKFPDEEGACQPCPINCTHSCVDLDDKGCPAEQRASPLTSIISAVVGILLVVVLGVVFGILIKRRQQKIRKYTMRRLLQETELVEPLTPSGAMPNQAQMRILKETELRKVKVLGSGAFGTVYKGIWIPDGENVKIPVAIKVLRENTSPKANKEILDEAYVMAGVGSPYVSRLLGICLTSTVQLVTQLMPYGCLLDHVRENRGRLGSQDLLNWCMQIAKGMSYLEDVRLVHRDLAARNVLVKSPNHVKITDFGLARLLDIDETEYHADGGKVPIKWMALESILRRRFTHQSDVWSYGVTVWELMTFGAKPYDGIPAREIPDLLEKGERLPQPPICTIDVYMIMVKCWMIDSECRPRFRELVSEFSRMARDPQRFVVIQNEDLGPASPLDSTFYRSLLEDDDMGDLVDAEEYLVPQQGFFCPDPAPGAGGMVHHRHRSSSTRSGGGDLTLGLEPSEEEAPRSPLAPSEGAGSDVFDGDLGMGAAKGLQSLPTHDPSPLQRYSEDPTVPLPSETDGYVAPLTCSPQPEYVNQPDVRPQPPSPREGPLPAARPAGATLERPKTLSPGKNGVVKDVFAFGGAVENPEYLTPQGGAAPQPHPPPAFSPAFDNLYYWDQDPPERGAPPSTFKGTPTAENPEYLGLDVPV

The term viability denotes a read-out of living cells in per cent, often relative to untreated cells. Usually inhibition stands for the change of the read-out against control, counted positive when it falls. With `CN(C)c1ccc(C(=O)Nc2nnc(-c3ccc(Cl)cc3)o2)cc1`, the viability in assay [1] was 92%; in [3], 92% (inactive); in assay [4] it was 13.4% (active); in assay [5] (setting [16]) it was 81.2%; in assay [5] (setting [17]), 47.8%; in [11] it was 26.8% (inactive). In addition, in assay [12], the viability is 25.2% (active). Also, the Her2 level in assay [2] was 75.5% (inactive). Further, in [5] (H69AR cells + 2 uM doxorubicin), the differential viability (reversal) was -33.4% (inactive). In addition, the inhibition in assay [6] was 29.9% (inactive); in assay [7], 21.5% (inactive); in assay [13], 1.5% (inactive). In addition, the growth inhibition in assay [8] was 5.56% (inactive); in [9], -19.4% (inactive). In assay [10], the viability increase was -3.93% (inactive). Further, in assay [14], the RAM network inhibition is 2.45% (inactive).

Take `Cc1ccc(C)c(N2CCN(CCCNC(=O)Cn3cc4c(n3)CCC(C)C4)CC2)c1` (stereo not drawn): the viability was 90.5% in assay [1]; 90.5% (inactive) in [3]; 26.6% (active) in [15]; 46.9% in [5] (setting [16]); 26.6% in [5] (setting [17]); 1.61% (active) in assay [11]. In assay [12], the viability is 2.81% (active). Further, in assay [2], the Her2 level is 78% (inactive). Also, the differential viability (reversal) in assay [5] (H69AR cells + 2 uM doxorubicin) is -20.3% (inactive). Further, the inhibition in assay [6] was -1.54% (inactive); in [7], -2.83% (inactive); in assay [13] it was 1.44% (inactive). In addition, the figures for the growth inhibition in assay [8] and in assay [9] were 6.12% (inactive) and 10.4% (inactive), respectively. Also, the viability increase in assay [10] was -6.04% (inactive). The RAM network inhibition in [14] was 0.11% (inactive).

On to `Cc1nc2ccccc2c2oc(C(=O)NCC3COc4ccccc4O3)cc12` (stereo not drawn), for which the viability in [1] was 103%; in assay [3], 103% (inactive); in [15], 88.4% (inactive); in [5] (setting [16]) it was 88.3%; in assay [5] (setting [17]), 88.4%; in assay [11], 61.2% (inactive). For the same compound, the viability in [12] was 70.8% (inactive). The Her2 level in [2] is 58.5% (inactive). Moreover, the differential viability (reversal) in assay [5] (H69AR cells + 2 uM doxorubicin) is 0.085% (inactive). The inhibition in assay [6] is 0.13% (inactive); in [7], 6.33% (inactive); in [13], 1.69% (inactive). Also, the growth inhibition is -0.145% (inactive) in [8] and -3.1% (inactive) in assay [9]. Besides, the viability increase in assay [10] is -1.89% (inactive). The RAM network inhibition in [14] is 3.41% (inactive).

Consider `CCOc1ccccc1NC(=O)C1CCCN(S(=O)(=O)c2cccc3cccnc23)C1` (stereo not drawn), for which the viability in assay [1] is 108%; in assay [3] it was 108% (inactive); in assay [15] it was 78.1% (inactive); in assay [5] (setting [16]), 89.8%; in assay [5] (setting [17]), 78.1%; in [11], 76.2% (inactive). Moreover, the viability in assay [12] is 71.9% (inactive). Further, the Her2 level in [2] is 94.5% (inactive). For the same compound, the differential viability (reversal) in [5] (H69AR cells + 2 uM doxorubicin) was -11.7% (inactive). Besides, the inhibition in assay [6] was -6.13% (inactive); in [7] it was 1.67% (inactive); in assay [13], 1.14% (inactive). Besides, the figures for the growth inhibition in assay [8] and in [9] were -4.4% (inactive) and -21% (inactive), respectively. Further, the viability increase in assay [10] was -3.58% (inactive). The RAM network inhibition in assay [14] is 4.95% (inactive).

On to `O=C(c1ccc2snnc2c1)N1CCOCC1`, for which the viability in [3] is 101% (inactive); in assay [4], 90.2% (inactive); in assay [15] it was 102% (inactive); in assay [5] (setting [16]) it was 88.9%; in assay [5] (setting [17]), 102%; in assay [11] it was 102% (inactive). The viability in assay [12] is 99.4% (inactive). For the same compound, the differential viability (reversal) in [5] (H69AR cells + 2 uM doxorubicin) was 12.8% (inactive). The inhibition in assay [6] is -1.73% (inactive); in assay [7] it was -0.55% (inactive); in [13], 1.69% (inactive). The growth inhibition was 0.235% (inactive) in [8] and -15.9% (inactive) in assay [9]. For the same compound, the viability increase in assay [10] is 0.28% (inactive). In addition, in assay [14], the RAM network inhibition is 1.07% (inactive).

As for `Cc1cc(=O)oc2c1ccc1oc(/C(=N/O)c3ccccc3)c(C)c12`, the viability was 84% in assay [1]; 84% (inactive) in [3]; 74.5% (inactive) in assay [15]; 91.7% in assay [5] (setting [16]); 74.5% in assay [5] (setting [17]); 80.8% (inactive) in assay [11]. In assay [12], the viability is 65.4% (inactive). For the same compound, in assay [2], the Her2 level is 112% (inactive). In addition, the differential viability (reversal) in assay [5] (H69AR cells + 2 uM doxorubicin) was -17.2% (inactive). Also, the inhibition is 8.46% (inactive) in assay [6], 17.2% (inactive) in [7] and 0.035% (inactive) in assay [13]. For the same compound, the growth inhibition in assay [8] is -11% (inactive); in assay [9], 10.6% (inactive). Besides, the viability increase in assay [10] is 5.23% (inactive). For the same compound, the RAM network inhibition in assay [14] is 9.44% (inactive).

Take `Oc1cccc(C=NCc2ccccc2)c1O`: the viability was 78% in [1]; 78% (inactive) in assay [3]; 67.3% (inactive) in [4]; 77% in assay [5] (setting [16]); 51% in [5] (setting [17]); 71% (inactive) in [11]. Further, in [12], the viability is 72.2% (inactive). In addition, in [2], the Her2 level was 82.5% (inactive). Moreover, the differential viability (reversal) in assay [5] (H69AR cells + 2 uM doxorubicin) is -26% (inactive). Moreover, the inhibition in assay [6] is -0.39% (inactive); in assay [7] it was -0.5% (inactive); in assay [13], -0.21% (inactive). Also, the growth inhibition is 83.7% (active) in [8] and 97.5% (active) in assay [9]. Moreover, in assay [10], the viability increase was -3.97% (inactive). The RAM network inhibition in [14] was -1.18% (inactive).

Turning to `O=C(Nc1ccc2c(c1)OCCO2)C1CCN(C(=O)c2ccc(F)cc2)CC1`, the viability is 90% (inactive) in assay [3]; 94.9% (inactive) in [4]; 92.5% (inactive) in assay [15]; 86.8% in assay [5] (setting [16]); 92.5% in assay [5] (setting [17]); 92.3% (inactive) in assay [11]. Moreover, in [12], the viability is 93% (inactive). For the same compound, the differential viability (reversal) in [5] (H69AR cells + 2 uM doxorubicin) was 5.68% (inactive). Moreover, the inhibition was -4.53% (inactive) in assay [6], -4.55% (inactive) in assay [7] and 0.685% (inactive) in assay [13]. Further, the growth inhibition in assay [8] is -9.55% (inactive); in [9], -4.03% (inactive). In addition, the viability increase in assay [10] is -3.11% (inactive). The RAM network inhibition in assay [14] is 6.28% (inactive).

In the case of `CN(C)c1ccc(NC(=O)Cn2cc3c(n2)CCCC3)cc1`, the viability in assay [1] was 77.5%; in assay [3] it was 77.5% (inactive); in assay [15] it was 74% (inactive); in [5] (setting [16]), 84.1%; in assay [5] (setting [17]) it was 74%; in assay [11], 64.2% (inactive). Besides, in [12], the viability was 62% (inactive). Further, in assay [2], the Her2 level was 67% (inactive). The differential viability (reversal) in assay [5] (H69AR cells + 2 uM doxorubicin) is -10.1% (inactive). Also, the values for the inhibition in assay [6], in assay [7] and in assay [13] were -4.13% (inactive), -5% (inactive) and 2% (inactive), respectively. The results for the growth inhibition in [8] and in assay [9] were 11.9% (inactive) and 13.9% (inactive), respectively. Moreover, the viability increase in assay [10] was -2.45% (inactive). Also, the RAM network inhibition in [14] was 1.84% (inactive).

Regarding `Cc1ccc(C2c3c(oc4ccccc4c3=O)C(=O)N2c2nnc(C(C)C)s2)o1` (stereo not drawn), the viability in [1] is 84%; in assay [3], 84% (inactive); in [15], 11.2% (active); in assay [5] (setting [16]), 14.7%; in [5] (setting [17]) it was 11.2%; in assay [11] it was 104% (inactive). In addition, the viability in [12] was 98.1% (inactive). Also, in assay [2], the Her2 level was 61% (inactive). Also, the differential viability (reversal) in assay [5] (H69AR cells + 2 uM doxorubicin) was -3.47% (inactive). Besides, the inhibition was -5.2% (inactive) in [6], 3.17% (inactive) in assay [7] and 0.83% (inactive) in [13]. The growth inhibition in [8] is -13.3% (inactive); in [9] it was -9.87% (inactive). For the same compound, the viability increase in assay [10] is -3.23% (inactive). Moreover, in assay [14], the RAM network inhibition is 1.85% (inactive).

Values taken from PubChem BioAssay.
